# Rows were chosen to be rich in hits. Some 10% of all compounds tested hit in one or more screens of this group.
# NPR1 antag: human Npr1 receptor antagonism; HEK293 hNpr1 GloSensor cGMP, ANP-stimulated luminescence; P16066; AID 1347048; Potency, µM (series often up to 46.3 µM), inactives show at the top dose activity change, negative = inhibition, hits mostly inhibitors; 76,000 tested, 1.6% active; calls by dose curve; also: nearly all actives have a fitted effect of over 60% in size
#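 HEK293 cells stably expressing human Npr1 and cGMP GloSensor pGS-40F, loaded 2 h with 2% GloSensor reagent, given compound 30 min at room temperature. Luminescence read before and 20 min after 0.1 nM hNppA.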
# FLuc inh: blocks purified firefly luciferase enzyme activity; P08659; purified P. pyralis luciferase, luminescence, biochemical; Potency, µM (highest dose often 115 µM), hits mostly inhibitors; 76,000 tested, 2.5% active; AID 1347043; also: nearly all actives have a fitted effect of over 65% in size
#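 Purified P. pyralis luciferase (10nM final) in 50mM Tris acetate pH 7.5, 10mM Mg acetate, 0.01% Tween-20, 0.05% BSA with 10uM D-luciferin and 10uM ATP. Compounds titrated qHTS. Luminescence imaged on CCD.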
# HEK cytotox: HEK 293 cell cytotoxicity. HEK 293 viability, ATP luminescence (CellTiter-Glo), 48-72 h. Potency, µM (doses to about 115 µM), inactives show top-dose activity change, negative = cytotoxicity, most hits filed as inhibitors. 94,000 tested, 6.6% active; also: nearly all actives have a fitted effect of over 60% in size
#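 HEK 293 seeded at 250 cells/well receive compound via pintool. After 48 or 72 hr at 37 degree Celsius, 5% CO2 and 95% humidity, CellTiter-Glo is dispensed and luminescence read following 10 min at room temperature.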
# 3T3 cytotox: cytotoxic compounds in NIH 3T3 cells | AID 1345082 | Potency, µM (titrated, usually from 96.7 µM), for the others: at the highest dose activity change, negative = cytotoxicity, hits mostly inhibitors | 94,000 tested, 4.3% active | NIH 3T3 viability, CellTiter-Glo ATP luminescence, 48-72 h; also: nearly all actives have a fitted effect of over 55% in size
#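 Cells were seeded at 400 per well, treated with pin-transferred compound, and kept 48 or 72 hr at 37 °C before CellTiter-Glo addition and luminescence imaging of cellular ATP.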
# GPT2 inh: inhibitors of human GPT2 alanine aminotransferase; 100,000 tested, 0.25% active; Potency, µM (titrated, usually from 57.7 µM), inactives show at the highest dose activity change, negative = inhibition, actives largely listed as inhibitors; Q8TD30; Recombinant GPT2, coupled pyruvate oxidase/HRP Amplex Red fluorescence; AID 1671188; also: nearly all actives have a fitted effect of over 60% in size
# Target sequence (Q8TD30 whole entry, looked up): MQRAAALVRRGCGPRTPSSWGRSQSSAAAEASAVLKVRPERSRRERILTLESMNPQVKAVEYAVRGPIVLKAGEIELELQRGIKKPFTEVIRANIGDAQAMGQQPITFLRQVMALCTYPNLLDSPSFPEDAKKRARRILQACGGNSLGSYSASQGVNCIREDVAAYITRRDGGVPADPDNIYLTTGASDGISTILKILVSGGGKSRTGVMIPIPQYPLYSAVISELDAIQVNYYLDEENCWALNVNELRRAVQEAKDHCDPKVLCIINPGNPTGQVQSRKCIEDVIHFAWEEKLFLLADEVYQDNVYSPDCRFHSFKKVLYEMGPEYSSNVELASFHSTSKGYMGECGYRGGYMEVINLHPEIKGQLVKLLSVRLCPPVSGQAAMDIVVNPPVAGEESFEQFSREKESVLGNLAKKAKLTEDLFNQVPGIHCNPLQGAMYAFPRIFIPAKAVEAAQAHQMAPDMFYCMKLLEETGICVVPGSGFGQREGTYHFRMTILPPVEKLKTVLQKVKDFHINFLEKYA
#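 GPT2 10ng/uL, a-KG 250uM, L-Ala 2mM, HEPES pH7.5 + 0.0001% Tween; 30 min RT. Then Amplex mix (PO/HRP/ThPP), 30 min RT dark, fluorescence. AOA 50uM used as positive control.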
# The depositor's hits bear a star; i = inactive; u = inconclusive; x = not tested or not shown; [ ] = remark or other dose. Unless noted, calls follow the shape of the dose curve; as a rule, active = well fitted curve in the direction sought with a large enough effect; inconclusive = small, poorly fitted or top-dose-only effect, or another doubt; inactive = no such curve, though single readings can be large; an effect the other way counts as inactive or inconclusive. % is scaled to controls: 0 for no effect and ±100 for the full control effect; potency is read from the fitted curve at half-maximal effect.
SMILES,NPR1 antag,FLuc inh,HEK cytotox,3T3 cytotox,GPT2 inh
CSCCNC(=O)C1CCN(c2nccc(Nc3ccccc3Cl)n2)CC1,x,x,u,35µM*,i
CC(=O)Nc1cccc(-c2cnc3n[nH]c(-c4ccc(F)cc4C)c3n2)c1,-30%[70.6 µM],i,20µM*,25µM*,i
Cc1oc(-c2cccc(Oc3ccccc3)c2)nc1CN1CC[C@H](N(C)C)C1,11%,i,u,79µM*,i
Cc1ncccc1-c1nc2cc(C(=O)NC3CC3)ccc2o1,x,x,u,89µM*,i
O=C(NCC1CC1)C1CN(c2cccc(Cl)c2)C(=O)N1 (centres undefined),14%[70.6 µM],i,-11%[172 µM],-17%[138 µM],3%[88.5 µM]
CN(C)CCNC(=O)Cc1c[nH]c2ncc(-c3ccccc3)cc12,-11%[70.6 µM],i,112µM*,u,-28%[88.5 µM]
O=C(Cn1cccc1-c1nc(-c2ccccc2)no1)N1CCN(c2ccccc2F)CC1,2%,i,u,-20%,i
CC(C)C[C@@H]1N[C@H](C(=O)NCc2cccnc2)Cc2c[nH]c3cccc1c23,-1%[70.6 µM],i,25µM*,u,i
Cc1ccc(-c2nc(C(=O)N3CCN(c4ccc(C)cc4)CC3)no2)cc1,-1%,14µM*,2%,1%,4%
O=C1COCC2(CN(c3ccc(C(F)(F)F)cn3)C2)CN1c1ccc(F)cc1,-3%[70.6 µM],i,u,u,-7%[88.5 µM]
CCOc1ccccc1CN1CCC2(CCN(C(=O)Nc3ccccc3)CC2)Oc2ccccc21,17%,i,u,u,i
COc1ccc(-c2cc(N3CCCC(NC(=O)c4ccc(N(C)C)cc4)C3)n[nH]2)cc1 (centres undefined),-24%,7.1µM*,45µM*,u,i
COCCN[C@@H]1C[C@@H]2c3[nH]c4ccccc4c3C[C@@H](C(=O)OC)N2[C@H](c2ccc(C(C)C)cc2)C1,u,i,u,28µM*,u
Cc1ccncc1-c1c(C)nn2c1N(C(=O)c1cccc(Cl)c1)CCC2,0%[70.6 µM],i,-25%[172 µM],u,3%[88.5 µM]
COc1ccc(CN2CCc3nc(C(=O)NCc4cccc(F)c4)oc3CC2)cc1,-29%[70.6 µM],i,u,u,-5%[88.5 µM]
COc1ccc(C(=O)N[C@@H]2CN(C(=O)Nc3ccccc3)CCC[C@H]2O)cc1,-4%[70.6 µM],i,u,u,0%[88.5 µM]
CCN1CCC2(CC1)Cc1ccccc1CN(S(=O)(=O)c1ccccc1)C2,x,x,-24%,32µM*,0%
COc1ccc(C)cc1NC(=O)Cn1cccc1-c1nc(-c2ccc3c(c2)OCO3)no1,-7%,i,u,40µM*,-12%
Cc1ccc(CN2CC[C@H](c3nc4ccc(C(F)(F)F)cc4[nH]3)C2)cc1,u,i,40µM*,28µM*,-30%[88.5 µM]
FC(F)(F)c1ccc(CN2CC[C@H](c3nc4ccccc4[nH]3)C2)cc1,u,i,35µM*,28µM*,-15%[88.5 µM]
O=C(NCCc1ccccc1)C1CCCN(Cc2cccc(-c3ccc(F)cc3F)c2)C1 (centres undefined),x,x,40µM*,u,i
Cc1ccc(Nc2ccnc(N3CCC(C(=O)N4CCN(C)CC4)CC3)n2)cc1,x,x,u,u,-6%
COc1ccc(NC(=O)Cn2cccc2-c2nc(-c3ccc4c(c3)OCO4)no2)cc1,0%,i,-1%,2%,i
Cc1noc(C)c1-c1cnc(Nc2cccc(C(F)(F)F)c2)c2c1CCO2,-17%[70.6 µM],u,63µM*,u,-13%[88.5 µM]
O=C(C1CCN(S(=O)(=O)N2CCOCC2)CC1)N1CCC(CCOc2ccc(F)cc2)C1 (centres undefined),x,x,45µM*,u,-10%
SMILES,NPR1 antag,FLuc inh,HEK cytotox,3T3 cytotox,GPT2 inh
Cn1cc(-c2ccccc2Oc2ccccc2)c2nc(CN3CCOCC3)cn2c1=O,1%[70.6 µM],i,-7%[172 µM],89µM*,-1%[88.5 µM]
CCNC(=O)Cc1c[nH]c2ncc(-c3cccnc3OC)cc12,-15%[70.6 µM],i,-38%[172 µM],89µM*,i
CC(=O)NC1(C)CCCN(Cc2cccc(-c3cccc(F)c3)c2)C1 (centres undefined),-1%[70.6 µM],i,u,u,2%[88.5 µM]
CC(C)C[C@@H]1N[C@H](C(=O)NC2CCC2)Cc2cn(Cc3nccn3C)c3cccc1c23,-16%[70.6 µM],i,u,79µM*,u
Cc1ccc(CN(C)Cc2ccc(-c3ccccc3)cc2)cc1,19%[70.6 µM],i,u,u,i
CC(=O)Nc1ccccc1-c1c(C)nn2c1N(C(=O)Cc1ccccc1)CCC2,-2%[70.6 µM],i,1%[172 µM],u,-8%[88.5 µM]
CC(C)C[C@@H]1N[C@H](C(=O)N2CCCC2)Cc2cn(Cc3ccccn3)c3cccc1c23,2%[70.6 µM],i,112µM*,u,-11%[88.5 µM]
COc1ccc(Cn2c3c(c(=O)n2Cc2ccccc2)CCN(C(=O)c2cocn2)C3)cc1,8%,i,i,25µM*,-19%
Cc1noc(C)c1-c1cc2c(cc(C)n2CCN(C)C)c(-c2ccnn2C)n1,-14%[70.6 µM],i,u,45µM*,-41%[88.5 µM]
COc1cc(NC(=O)c2cc3c(N4CCSCC4)nc(C)cn3n2)cc(OC)c1OC,-25%,i,35µM*,u,i
CN(C)c1ncc2c(n1)C(C)(C(=O)Nc1ccccc1F)CCC2 (centres undefined),-12%[70.6 µM],i,100µM*,u,-21%[88.5 µM]
COc1cccc(-c2cc3c(=O)n(CCNC(=O)Cc4ccc(Cl)cc4)ccn3n2)c1,u,u,-26%,-26%,i
COc1ccc(-c2nc(-c3c(C)noc3C)cc3c2cc(C)n3CCN(C)C)cn1,-10%[70.6 µM],i,79µM*,u,-14%[88.5 µM]
COc1ccc(N2Cc3c(NCC(C)(C)C)ncnc3N(C)CC2=O)cc1,-2%,i,-8%,-22%,u
CC(C)C[C@@H]1N[C@H](C(=O)NC2CCC2)Cc2cn(Cc3ccncc3)c3cccc1c23,u,i,u,79µM*,-14%[88.5 µM]
CNC(=O)CCn1ncc2cc(OCc3ccccc3-c3c(F)cccc3OC)ccc21,4%[70.6 µM],i,u,u,2%[88.5 µM]
CNC(=O)c1cc(C2CC2)nc2c1c(C1CCCN1C(=O)c1ccccc1F)nn2C (centres undefined),x,x,-21%,-27%,x
Cc1noc(C)c1S(=O)(=O)N1CCCC(CCc2ccc(F)c(F)c2)C1 (centres undefined),-15%,i,45µM*,u,i
COc1ccc(-c2cc(N3CCN(C(=O)c4ccc(C)c(F)c4)CC3)n[nH]2)cc1,-3%,i,u,u,i
c1csc(CN2CC[C@H](c3nc4ccccc4[nH]3)C2)c1,-28%[70.6 µM],u,u,100µM*,-20%[88.5 µM]
CN(Cc1ccon1)C(=O)C1CCN(C(=O)C2CCC2)CC1,1%,i,-2%,3%,1%
